An excerpt weighted towards active compounds, which were near 3.5% of everything screened.
BoNT F protease – BoNT/F light chain protease inhibitors, primary screen, biochemical, flow cytometry, MLPCN library; Multiplex microsphere protease cleavage assay; 0.22% of 360,000 active; AID 588497, 2011; Botulinum neurotoxin type F light chain protease (Clostridium botulinum); inhibition, % at 10 µM; in the data active = inhibition above about 35%, passing the limit was not always enough; inconclusive = no clear call, values can overlap the other calls; note: plate controls were buffer without enzyme for full effect and enzyme alone for no effect
BJeLR lethal – MLPCN primary cell-based screen for lethality selective to Ras in HRASV12 cells; inhibition, % (no concentration beside the values); BJeLR (HRASV12) viability, CellTiter-Glo ATP luminescence, 48 h; 0.17% of 300,000 active; in the data active = inhibition above about 50%; inconclusive = no clear call, values can overlap the other calls
Anthrax LF prot – Bacillus anthracis LF protease inhibitors, primary screen, biochemical, multiplex microsphere, MLPCN library; Lethal factor (Bacillus anthracis), P15917; multiplex microsphere protease cleavage assay; inhibition, % at 10 µM; 0.12% of 360,000 active; note: plate controls were buffer without enzyme for full effect and enzyme alone for no effect
Bead autofluor – counter-screen for toxin protease inhibitors: compound fluorescence | AID 624483 | 3.1% of 360,000 active | fluorescence intensity (no concentration beside the values) | compound autofluorescence counterscreen, microsphere flow cytometry; hits give high values; in the data active = fluorescence intensity above about 16000; inconclusive = no clear call, values can overlap the other calls
BoNT A protease – BoNT/A light chain protease inhibitors, primary screen, biochemical, flow cytometry, MLPCN library | multiplex microsphere protease substrate cleavage | 0.17% of 360,000 active | AID 588499, 2011 | Botulinum neurotoxin type A light chain protease (Clostridium botulinum A str. ATCC 3502) | inhibition, % at 10 µM; note: plate controls were buffer without enzyme for full effect and enzyme alone for no effect
The depositor's hits bear a star; ? = inconclusive; . = no result given. Cut-off read from the data, not from the text of the source, unless noted: active = inhibition above about 30%; inconclusive = no clear call, values can overlap the other calls; inactive = below that.

SMILES	BoNT F protease	BJeLR lethal	Anthrax LF prot	Bead autofluor	BoNT A protease
O=C(C1CCCN(S(=O)(=O)c2ccccc2)C1)N1CCN(c2ccccc2)CC1 (stereo not drawn)	8	4	-2	3835	4
O=C(c1cc2cc(Br)ccc2oc1=O)N1CCN(c2ccccn2)CC1	0	-1	-3	16477*	0
C/C(=N\NC(=O)c1cccc(S(=O)(=O)N2CCOCC2)c1)c1ccc(C#N)cc1	-1	-1	5	6138	-1
CCOc1ccc(OCC)c(NC(=O)CCn2c(=O)oc3ccccc32)c1	0	-1	1	19376*	?
O=C(CCC(=O)N1CCN(S(=O)(=O)c2ccccc2)CC1)c1cccs1	4	2	-1	20748*	?
COc1ccc2c(c1)c1ncn(CCN3CCCCC3)c(=O)c1n2C	2	-20	-6	10891	0
CCN(CC)c1ccc(/C=C(\C#N)C(=O)c2ccc(Br)cc2)cc1	61*	-19	46*	97679*	49*
CS(=O)(=O)N(CC(=O)N/N=C/c1cccs1)c1cccc(Cl)c1Cl	-8	3	1	4383	0
Cc1cc(C)nc(SCC(=O)Nc2sc3c(c2C#N)CCC(C)C3)n1 (stereo not drawn)	-26	3	-5	2477	-1
O=C(c1cccc(C(F)(F)F)c1)N1CCC(O)(CS(=O)(=O)Cc2ccccc2Cl)CC1	-3	-8	1	20377*	?
Cc1cc(C)cc(NC(=O)c2cccn2-c2ncc(C(F)(F)F)cc2Cl)c1	-7	17	-3	25062*	?
Cc1cc(N2CCN(c3ccccc3)CC2)n2ncnc2n1	2	-4	0	4239	0
O=C(CCSc1ccccc1)Nc1ccc(S(=O)(=O)Nc2ncccn2)cc1	-8	8	-2	2193	-2
CCN(CC)S(=O)(=O)c1ccc(F)cc1	-2	2	0	17034*	?
Cc1ccc(C(=O)N/C(=C/c2cccc([N+](=O)[O-])c2)C(=O)NC(C)C)cc1	3	4	1	1905	1
CC1(C(=O)NS(=O)(=O)c2ccc(C#N)cc2)CCN1C(=O)Cc1ccccc1Cl (stereo not drawn)	0	.	5	3726	0
O=S(=O)(Nc1ccc(-c2nc3ccccc3o2)cc1)c1ccccc1	-7	-3	-3	23226*	?
CCCC(C(=O)NC1CCCC1)N(C(=O)Cn1nnc(-c2ccc(C)o2)n1)C1CCCC1 (stereo not drawn)	-6	0	-1	25114*	-4
Nc1ncnc2nc(SCC(=O)N3CCN(c4ccccc4)CC3)[nH]c12	19	9	-12	17350*	?
CCOC(=O)c1ccc(NC(=O)CCNS(=O)(=O)c2ccc3c(c2)oc(=O)n3C)cc1	0	2	-2	23217*	0
O=C(CC1CCCC1)N1CCN(S(=O)(=O)c2ccc(F)cc2)CC1	0	.	2	3402	0
CCC1CCCCN1Cc1ccc(CNS(=O)(=O)c2ccc3c(c2)oc(=O)n3C)o1 (stereo not drawn)	-10	.	-2	22053*	-6
CCOc1ccc(CNC(=O)CCn2c(=O)oc3ccccc32)cc1	-2	5	-5	16172*	1
COC(=O)CSc1nc2nc(C)cc(C)n2n1	3	-1	-4	6425	-1
Cc1ccc(NC(=O)CN(C)C(=O)Cc2c[nH]c3ccccc23)cc1	-3	.	-4	5973	1
SMILES	BoNT F protease	BJeLR lethal	Anthrax LF prot	Bead autofluor	BoNT A protease
CCOC(=O)CC(=O)CSc1nc2ccc(OC)cc2cc1C	-3	0	3	3561	-1
COc1ccc(S(=O)(=O)Nc2ccc(Cc3ccncc3)cc2)cc1OC	6	12	4	4317	2
Cc1ccccc1C(=O)NNC(=S)NC(=O)c1ccc(Cl)cc1Cl	-9	-3	-1	11749	-1
Cn1c(SCC(=O)N2CCN(c3cccc(Cl)c3)CC2)nnc1-c1ccncc1	-2	-6	0	22921*	-1
Cc1ccc(-c2nc(CS(=O)CC(=O)N3CCC4(CC3)OCCO4)c(C)o2)cc1 (stereo not drawn)	2	-5	0	21619*	0
Cc1ccc(C)c(Cn2nnc3c(=O)[nH]c(C4CCN(C(=O)c5cccs5)CC4)nc32)c1	2	-4	-5	3814	-1

Screening data from PubChem.
